# In the library only some 2.8% were active in any assay of this set; here they are far more common.
# PAFAH1B3 inh: inhibitors of human PAFAH1B3 | recombinant PAFAH1B3, FP-rhodamine probe, fluorescence polarization | 0.28% of 340,000 active | Q15102 | inhibition, % at 3.39 µM;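 active = inhibition above the screen-wide average of all tested compounds plus 3 SD, cut at about 25% in these data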;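 note: 0% = enzyme with DMSO only and 100% = wells lacking PAFAH1B3 protein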
# PAFAH2 FP inh: inhibitors of human PAFAH2. Q99487. recombinant PAFAH2, FP-rhodamine activity probe, fluorescence polarization. inhibition, % at 3.39 µM. 0.99% of 340,000 active. AID 492956;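 active = inhibition above the mean over all tested compounds plus 3 SD, cut at about 30% in these data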;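 note: inhibitors block probe labeling of enzyme so polarization drops; 0% = enzyme with DMSO and 100% = wells lacking PAFAH2 protein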
# Fam108B counter: Fam108B inhibition, counter-screen for RBBP9 inhibitors; recombinant Fam108B, FP-Rh probe fluorescence polarization; inhibition, % at 9.51 µM; 0.33% of 300,000 active; AID 1947;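 active = inhibition above the screen mean inhibition plus 3 SD, computed separately per campaign, cut at about 18% in these data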;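 note: inhibitors lower polarization as less probe binds the enzyme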
# pPAFAH inh: pPAFAH (human) enzyme inhibition. inhibition, % at 3.39 µM. AID 463082. recombinant pPAFAH, FP-rhodamine probe fluorescence polarization. 1.5% of 330,000 active;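 active = inhibition above the mean inhibition across the screen plus 3 SD, cut at about 25% in these data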;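 note: inhibitors block binding of the rhodamine activity-based probe so polarization drops; 0% = enzyme with DMSO and 100% = wells lacking pPAFAH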
# PME-1 inh: PME-1 (human) inhibition. Q9Y570. 0.53% of 320,000 active. recombinant PME-1, FP-Rh probe fluorescence polarization. inhibition, % at 5.9 µM;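 active = inhibition above the campaign mean of all compounds plus 3 SD, cut at about 26% in these data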;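 note: competitive labeling of PME-1 active site by serine hydrolase directed probe; 0% = PME-1 with DMSO and 100% = wells lacking PME-1 enzyme; inhibitors block probe labeling so polarization falls and inhibition rises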
# Target sequence (Q9Y570 whole entry, looked up): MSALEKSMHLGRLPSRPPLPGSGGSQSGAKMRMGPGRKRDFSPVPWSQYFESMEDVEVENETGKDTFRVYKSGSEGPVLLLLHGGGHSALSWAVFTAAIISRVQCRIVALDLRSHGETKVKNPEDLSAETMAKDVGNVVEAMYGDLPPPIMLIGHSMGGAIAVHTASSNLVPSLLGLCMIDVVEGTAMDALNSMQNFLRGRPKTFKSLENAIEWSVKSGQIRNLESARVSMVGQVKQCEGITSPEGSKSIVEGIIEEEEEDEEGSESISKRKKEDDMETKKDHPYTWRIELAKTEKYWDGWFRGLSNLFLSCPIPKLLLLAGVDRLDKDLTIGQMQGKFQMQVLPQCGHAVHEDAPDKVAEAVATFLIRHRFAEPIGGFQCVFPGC
# PAFAH1B2 FP inh: blocks human PAF acetylhydrolase 1b catalytic subunit 2; P68402; recombinant PAFAH1B2, FP-rhodamine activity probe, fluorescence polarization; inhibition, % at 3.39 µM; 1.2% of 340,000 active;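 active = inhibition above the mean of all tested compounds plus 3 SD, cut at about 24% in these data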;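 note: 0% = enzyme with DMSO and 100% = wells lacking PAFAH1B2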
# Target sequence (P68402 whole entry, looked up): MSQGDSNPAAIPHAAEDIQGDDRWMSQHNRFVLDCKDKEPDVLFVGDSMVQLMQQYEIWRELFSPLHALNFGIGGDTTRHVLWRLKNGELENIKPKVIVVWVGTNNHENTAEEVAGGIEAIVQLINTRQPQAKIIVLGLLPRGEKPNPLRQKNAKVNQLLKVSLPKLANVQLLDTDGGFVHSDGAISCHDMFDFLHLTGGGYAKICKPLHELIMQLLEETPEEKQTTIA
# Fam108b inh conf: confirmation of mouse Fam108b serine hydrolase inhibitors; shares compounds with Fam108B counter; inhibition, % at 9.51 µM; 44% of 930 active; recombinant Fam108b, FP-Rh probe fluorescence polarization;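 active = inhibition above a limit from the primary screen, the mean over all compounds plus 3 SD, cut at about 19% in these data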;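 note: 0% = median of active Fam108b wells and 100% = catalytically dead S170A mutant; inhibitors free the probe so polarization falls as inhibition rises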
# Fam108b ABPP HTS: mouse ABHD17B inhibition; inhibition, % at 20 µM; 44% of 260 active; AID 588649; recombinant Fam108b, gel-based ABPP, fluorophosphonate probe; shares compounds with Fam108B counter; in the data active = inhibition above about 40%
# Active calls of the source: *; / = not tested or not shown.
SMILES,PAFAH1B3 inh,PAFAH2 FP inh,Fam108B counter,pPAFAH inh,PME-1 inh,PAFAH1B2 FP inh,Fam108b inh conf,others
O=C(CSc1nnc(Cc2csc(Nc3cccc(Cl)c3)n2)o1)N1CCc2ccccc21,0,-18,19*,5,7,3,-13,
COC(=O)c1c(Cl)c2n3ccccc3c(C)c(-c3ccccc3)c-2c1C(=O)OC,17,-1,19*,20,16,0,10,
CC(=O)Nc1ccc(N=Cc2c(O)c3ccccc3oc2=O)cc1,-10,-5,/,/,/,4,/,
Cc1ccc(C(C)(C)NC(=O)C2CCC(=O)N(Cc3ccccc3F)C2)cc1 (configuration not stated),0,3,-1,-1,4,2,/,
O=C(NCC1CCN(c2ccc(S(=O)(=O)N3CCOCC3)cc2)CC1)c1ccc(Cl)cc1,11,-6,3,0,1,7,/,
N#Cc1c(Cl)c(Cl)c2nnc(-c3ccc(Br)cc3)n2c1Cl,/,/,19*,17,17,/,10,
Cc1cc(N/N=C/c2ccc(O)c(C)c2O)nc(-c2ccccc2O)n1,18,-25,43*,13,62*,-4,-6,
Clc1ccc(Cl)c(OCCN2CCCC2)c1,6,-1,3,5,4,4,/,
CC(=O)N1N=C(c2ccc(C)cc2)OC1c1ccc(Br)cc1 (configuration not stated),-3,5,-5,3,0,8,/,
CCn1c(CSc2nnc(-c3ccncc3)n2C)nc2cc(C(=O)O)ccc21,36*,49*,29*,26*,40*,37*,37*,Fam108b ABPP HTS=15
COc1ccc(NC(=O)CN2CCCCC2)c([N+](=O)[O-])c1,16,1,4,5,0,3,/,
N=C1/C(=C/c2cccn2CCOc2ccccc2)C(=O)N=C2SC=C(c3ccccc3)N12,-17,-27,19*,5,-13,-10,2,
Cn1ccnc1C(=O)c1ccccc1Cl,1,8,52*,0,-3,0,-7,
COc1ccc(OC)c(NC(=O)Nc2ccc(Cl)cc2)c1,5,7,23*,12,21,3,14,
CCNC(=O)COC(=O)c1ccc(-n2nc(C)cc2C)cc1,5,18,0,7,7,2,/,
CC1CCN(S(=O)(=O)c2ccc(C(=O)Nc3ccccc3-c3nc4ccccc4[nH]3)cc2)CC1,-4,25,29*,-6,-46,8,71*,Fam108b ABPP HTS=100*
CCOc1ccc(-c2cc(C(=O)N/N=C(\C)c3cccnc3)c3ccccc3n2)c(OCC)c1,6,-4,/,/,/,1,/,
O=C(O)CCCC(=O)Nc1ccc(Cl)cc1,2,1,5,1,1,5,/,
O=C(NC1CCCCC1)C1CCCN1C(=O)Nc1ccccc1 (configuration not stated),8,3,1,6,-6,0,/,
Cn1c(O)c(C=NNC(=O)c2cc3ccccc3cc2O)c2ccccc21,/,/,/,/,/,/,/,Fam108b ABPP HTS=55*
CN(C)S(=O)(=O)c1cccc(C(=O)Nc2cc(S(=O)(=O)N3CCOCC3)ccc2N2CCCC2)c1,1,-9,/,/,/,0,/,
O=C(O)c1ccc(-n2cccc2/C=C2/NC(=O)N(c3ccccc3)C2=O)cc1,12,26,20*,29*,-15,14,17,
C=CCNC(=O)CC(=O)N/N=C/c1cccc(C)c1,1,-3,8,4,0,-3,/,
O=C(NN=Cc1cc(Cl)c(O)c(Cl)c1)c1cc2c(ccc3ccccc32)o1,/,/,/,/,/,/,/,Fam108b ABPP HTS=0
CC1(c2nnc(Cc3ccccc3)o2)CC(c2cccc(Cl)c2)=NO1 (configuration not stated),7,3,5,3,5,3,/,
SMILES,PAFAH1B3 inh,PAFAH2 FP inh,Fam108B counter,pPAFAH inh,PME-1 inh,PAFAH1B2 FP inh,Fam108b inh conf,others
COc1cc(/C=C/C(=O)OCC(=O)Nc2ccc(S(N)(=O)=O)cc2)ccc1O,3,-3,1,4,-5,-1,/,
Cc1nc2ccccc2c(=O)n1/N=C/C=C/c1ccccc1,7,4,24*,2,1,0,83*,
CCOC(=O)C1CC2=C(CCCC2=O)N(Cc2ccccc2)C1=O (configuration not stated),8,6,/,/,/,5,/,
O=C(O)c1ccccc1N=Nc1c(O)[nH]c2ccc([N+](=O)[O-])cc12,18,37*,21*,21,7,9,14,
CCc1ccc(CN2CCCC(CNC(=O)c3cccc(OC)c3OC)C2)cc1 (configuration not stated),-2,0,-5,2,-3,-3,/,
COc1ccc(O)c(/C=N/NC(=S)Nc2cccc(S(=O)(=O)N(C)C)c2)c1,21,26,37*,11,53*,5,-8,
O=C1CC(c2ccccc2)=NN1c1nc(-c2ccccc2)cs1,18,66*,19*,28*,11,8,9,
O=C(CNc1ccc2ccccc2c1)N/N=C/c1cc2ccccc2nc1Cl,18,-23,37*,9,52*,-1,18,
Nc1ccc(-c2cnc(-c3ccc(N)cc3)nc2)cc1,7,-2,-6,6,10,1,/,
N/C(Cc1ccc(Cl)cc1Cl)=N\OC(=O)c1ccc(Br)o1,-1,9,-3,6,4,3,/,
CCOC(=O)N1CCC(N2CCCC(C(=O)c3cccc(OC)c3)C2)CC1 (configuration not stated),3,-3,8,-3,-2,1,/,
CCOC(=O)c1c(C)[nH]c(C2=NNC(=Nc3cccc(Cl)c3)SC2)c1C,/,/,22*,14,34*,/,-4,
CC(C)(C)c1nc2scc(-c3cccs3)c2c(=O)o1,1,1,55*,0,-4,4,106*,Fam108b ABPP HTS=85*
Cc1cc(C(=O)O)ccc1-n1c(C)ccc1C,/,/,24*,50*,-18,/,14,
Cc1[nH]c2ccccc2c1SCc1nnc(SCc2ccccc2)n1C,7,22,3,7,1,4,/,
CN=C(Nc1cccc(OC)c1)SC1CC(=O)N(c2ccc(C(=O)O)cc2)C1=O (configuration not stated),2,-9,3,8,9,0,/,
CC(C)N(CCNC(=O)c1nn(Cc2ccccc2)c(=O)c2ccccc12)C(C)C,10,0,-3,6,5,0,/,
O=C(Nc1cc(S(=O)(=O)N2CCOCC2)ccc1N1CCCC1)c1cnccn1,17,3,18*,7,6,3,23*,
COc1ccc(-c2nc(-c3ccccc3)c(-c3cc([N+](=O)[O-])ccc3C)[nH]2)cc1O,10,5,28*,10,39*,-4,11,
